Laboratory results as given in PubChem BioAssay.
A number with no mark means an inactive call. The source made the active and inactive calls. Unless noted, no stated cut-off is given here; in the data, active means inhibition above about 36%; inactive means the rest.

Experiments:
[1] = test system: transactivating tegument protein VP16 (Human herpesvirus 1); assay: compounds suppressing VP16-driven luciferase signal – cell-based, luminescence, single concentration, counter-screen for SRC2 inhibitor project (AID 652007); settings: cell-based VP16 transactivation luciferase reporter, at 8.9 µM, active compounds read high
[2] = molecular target: Nuclear receptor coactivator 2 (Homo sapiens) (UniProt Q15596); assay: inhibition of GAL4-SRC2 driven luciferase expression – cell-based, luminescence, HEK293, triplicate, confirmation (AID 652008;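 active means mean inhibition above 46.5%, the solvent-only control mean plus 3 SD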;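 further: 0% = DMSO-treated cells and 100% = Gossypol at 36 µM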); settings: HEK293 GAL4-SRC2 luciferase reporter, at 8.9 µM, active compounds read high
Nuclear receptor coactivator 2 (Homo sapiens), sequence (Q15596 whole entry, looked up, the tested form may be a part): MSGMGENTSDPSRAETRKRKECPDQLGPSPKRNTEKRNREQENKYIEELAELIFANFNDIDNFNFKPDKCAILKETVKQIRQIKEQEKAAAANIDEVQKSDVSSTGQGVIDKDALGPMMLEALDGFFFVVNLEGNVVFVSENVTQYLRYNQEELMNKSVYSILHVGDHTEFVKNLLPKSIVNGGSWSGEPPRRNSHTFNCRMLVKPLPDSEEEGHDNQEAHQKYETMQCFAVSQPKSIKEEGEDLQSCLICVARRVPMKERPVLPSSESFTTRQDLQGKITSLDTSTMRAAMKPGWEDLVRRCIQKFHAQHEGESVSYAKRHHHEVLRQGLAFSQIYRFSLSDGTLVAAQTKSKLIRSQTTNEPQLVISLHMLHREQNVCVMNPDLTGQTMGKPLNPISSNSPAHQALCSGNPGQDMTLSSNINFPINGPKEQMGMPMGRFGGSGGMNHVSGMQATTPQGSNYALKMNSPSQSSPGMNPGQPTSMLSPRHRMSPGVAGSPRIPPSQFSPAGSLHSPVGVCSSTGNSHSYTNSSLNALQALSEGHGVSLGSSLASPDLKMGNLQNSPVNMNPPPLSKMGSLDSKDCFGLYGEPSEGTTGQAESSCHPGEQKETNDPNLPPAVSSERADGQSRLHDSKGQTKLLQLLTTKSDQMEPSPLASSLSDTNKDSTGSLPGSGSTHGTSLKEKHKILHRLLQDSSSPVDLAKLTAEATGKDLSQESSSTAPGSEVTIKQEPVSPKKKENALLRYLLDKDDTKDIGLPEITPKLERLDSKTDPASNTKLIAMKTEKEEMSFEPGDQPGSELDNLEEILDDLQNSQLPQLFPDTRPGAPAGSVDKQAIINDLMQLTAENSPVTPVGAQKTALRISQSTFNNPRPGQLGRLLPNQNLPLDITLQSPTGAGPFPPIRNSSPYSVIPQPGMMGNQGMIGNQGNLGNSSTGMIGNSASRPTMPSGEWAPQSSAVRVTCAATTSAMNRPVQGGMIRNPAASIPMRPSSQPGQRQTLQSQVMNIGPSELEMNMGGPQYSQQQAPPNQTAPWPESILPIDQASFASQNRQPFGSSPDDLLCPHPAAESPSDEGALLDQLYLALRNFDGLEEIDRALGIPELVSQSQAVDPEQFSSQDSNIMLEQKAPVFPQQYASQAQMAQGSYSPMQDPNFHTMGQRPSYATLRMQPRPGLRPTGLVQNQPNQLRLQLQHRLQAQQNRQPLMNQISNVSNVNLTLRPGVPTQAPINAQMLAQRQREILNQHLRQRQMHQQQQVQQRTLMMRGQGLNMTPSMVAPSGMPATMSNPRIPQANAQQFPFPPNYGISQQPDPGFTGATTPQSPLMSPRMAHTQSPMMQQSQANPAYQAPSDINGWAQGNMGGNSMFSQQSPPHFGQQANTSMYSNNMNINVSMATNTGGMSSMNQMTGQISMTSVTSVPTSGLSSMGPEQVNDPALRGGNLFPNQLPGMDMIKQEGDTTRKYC

SMILES | inhibition [1] [%] | inhibition [2]
COc1ccc(NC(=O)CSCC(=O)Nc2ccccc2C(=O)N2CCCCC2)cc1 | -8.77 | -20.5%
O=C(c1ccc(S(=O)(=O)Cc2cc(F)ccc2F)c([N+](=O)[O-])c1)N1CCOCC1 | 5.57 | 13.5%
O=C(Nc1ccc2oc(=O)c(C(=O)O)cc2c1)Oc1ccccc1 | -3.08 | 9.66%
CC(=O)N(CCc1ccccc1)c1ccc2c(c1)C1CC2CCN1C(=O)OCc1ccccc1 (stereo not drawn) | 17 | 18.6%
COc1cc(C(O)c2nc(-c3ccncc3)cs2)ccc1F (stereo not drawn) | 4.64 | 20.8%
CCC(=O)Nc1ccc(NC(=O)c2oc3ccccc3c2C)cc1 | -12.3 | 38.1%
COc1cc(NC(=O)C2CC(c3c(F)cccc3Cl)=NO2)cc(OC)c1OC (stereo not drawn) | -4.58 | 4.43%
COc1ccc(C(=O)NCCNc2nc3cc(C)cc(C)c3cc2C#N)c(OC)c1 | 3.31 | 86.2% (active)
CCOc1ccc(-c2nc(CSCC(=O)NC3CCN(Cc4ccccc4)CC3)c(C)o2)cc1 | 8.65 | 19.7%
O=S(=O)(c1cc(C(F)(F)F)ccc1Cl)N1CCN(c2ncnc3ccccc23)CC1 | 17.2 | 18.7%
COc1ccccc1/C=C/C(=O)c1cc(Br)ccc1OC(=O)c1ccco1 | -1.7 | -2.06%
COc1ccc(-c2cc(C(=O)O)c(C)o2)cc1OC | -74 | -11.1%
Brc1cccc(-c2cnc3n2CCCCC3)c1 | 12.6 | 29.2%
CN1CCC(=NNc2ncnc3sc4c(c23)CCCC4)CC1 | -9.72 | -19.6%
O=C(N/N=C/c1ccc(O)cc1)c1[nH]c2ccc(Br)cc2c1-c1ccccc1 | -15.2 | -7.94%
COC(=O)[C@H]1C[C@@]2(c3ccccc3)c3ccccc3N(S(=O)(=O)c3ccccc3)[C@H]2N1 | 6.95 | 18.3%
CCC(C)[C@H](NC(=O)N1CCn2c1nc1ccccc12)C(=O)NCc1ccc(OC)cc1 (stereo partly drawn) | -13 | 8.36%
Cc1nc([N+](=O)[O-])c(C(=O)OCc2ccccc2F)n1C | -22.8 | 1.38%
CCCCCCC(=O)N(O)C1CC(=O)N(c2ccc(C)cc2)C1=O (stereo not drawn) | 9.6 | 39.9%
Cn1cc(S(=O)(=O)Nc2ccc3c(c2)OCCO3)cn1 | -16 | 32.5%
O=C(Nc1nccs1)c1cc([N+](=O)[O-])ccc1Cl | 12.7 | 42.9%
CC(C)=CCc1c(O)ccc2c1OC(c1ccc(O)c(O)c1)CC2=O (stereo not drawn) | 10.7 | 56.9% (active)
O=C(CNC(=O)c1ccc2c(c1)OCO2)Nc1cccc(Br)c1 | -13.8 | -16.3%
COc1ccc(CN2C[C@H](COCc3ccccc3)Oc3cccc(N4CCCC4)c3S2(=O)=O)cc1 | -11 | -6.23%
